The panel holds about 83,000 compounds, 20% with a hit somewhere; the sample as a whole holds those more often.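 Single-dose data. Exposure time 48 hours. Values below 10 considered active.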 A number with no mark means an inactive call. Calls of active or inactive are those of the source.
What follows are molecules tested on NCI-H322M lung (assay: NCI-60 one-dose screen, 48 h (100 = growth as untreated, 0 = no growth, -100 = all killed)). Conditions: 10 µM unless noted.
Protocol: Growth inhibition of the NCI-H322M human Non-Small Cell Lung tumor cell line is measured as a screen for anti-cancer activity. Cells are grown in 96 well plates and exposed to the test compound for 48 hours. Compounds are tested at a single concentration, which is 10^-5 M for most compounds. The reported endpoint is percent growth (GI% or GIPRCNT), where numbers from 0 - 100% represent growth inhibition, and numbers from -100% - 0 represent cell death. For example, a value of 40 represents 60% growth inhibition. A value of 0 means no net growth occurred over the course of the experiment. A value of -40 indicates 40% of cells at the beginning of the experiment died by the end of the experiment. A value of -100 means all cells are dead at the end of the experiment.
NCI-60 Human Tumor Cell Lines Screen was performed using the standard one-dose NCI protocol, which is described in more detail at https://dtp.cancer.gov/discovery_development/nci-60/default.htm.
Compounds with GIPRCNT values below 10 were considered active. Activity score was based on GIPRCNT using the following formula: […]
Score is 0 for GIPRCNT values of 100 or above, 50 for GIPRCNT values of 0, and 100 for GIPRCNT values of -100.
In the case of `COC(=O)c1c2c(c(C)[n+]([O-])c1C)C(=O)C=C(NCc1ccc(F)c(F)c1)C2=O`, the growth is reported as -15.7% (active). In the case of `COC(=O)c1c2c(c(C)[n+]([O-])c1C)C(=O)C(NCc1ccc(Br)cc1)=CC2=O`, the growth is reported as 28.7%. `COc1cc(C2C(C#N)=C(N)OC3=C2C(=O)c2ccccc2C3=O)cc(OC)c1OC` (stereo not given) showed a growth of 48.1%. For `CCCCCCC(O)(c1ccc(F)cc1)C(CN1CCOCC1)c1ccccc1` (stereo not given), the growth was 74.7%. For `O=C(CSc1nc2ccccc2c(=O)n1-c1ccccc1)Nc1ccc(C(=O)/C=C/c2ccc(Cl)cc2)cc1`, the growth was 101%. In the case of `O=c1oc2ccc(Br)cc2c(=O)n1-c1ccc(I)cc1F`, the growth is reported as 4.56% (active). `CCOC(=O)c1sc(-c2ccc(OS(=O)(=O)c3cccs3)c(C=O)c2)nc1C` was tested, and the growth was 47.3%. For `COc1ccc(-c2cn[nH]c2-c2ccc(OC)c(O)c2)cc1`, the growth was 98.6%. For `O=c1oc2ccc(Br)cc2c(=O)n1-c1ccc(F)cc1F`, the growth was 7.55% (active). `CCOc1cccc(/C=N\Nc2nc(=O)cc(C(=O)OC)s2)c1O` showed a growth of 54.2%. `Cc1ccc(CN2CCC(C(=O)Nc3ccc(-c4cc5ccccc5[nH]4)cc3)CC2)o1` showed a growth of 95.1%. With `O=c1oc2ccc(F)cc2c(=O)n1-c1ccc(Cl)cc1F` the growth was 7.62% (active). In the case of `FC(F)(F)c1cccc(Nc2nc(-c3ccccc3)nc3ncccc23)c1`, the growth is reported as 87.8%. `CC(=O)O[C@@H]1/C=C/C(=O)N[C@@H](C)CCC/C=C/[C@@H]2CCC[C@H]21` showed a growth of 93.2%. For `O=C(CN1C=NC2C(N3CCOCC3)=NC=NC21)c1ccc(Br)cc1` (stereo not given), the growth was 97.2%. Work on `Cc1c(-c2csc(-n3nc(C(F)(F)F)cc3C(F)(F)F)n2)no[n+]1[O-]` yielded a growth of 98.8%. `O=C1c2ccc3c4c(ccc(c24)C(=O)N1CCCCO)C(=O)N(CCCCO)C3=O` showed a growth of 90.9%. With `COc1cc2nc(-c3cccc4cccnc34)nc(NC3CCN(Cc4ccccc4)CC3)c2cc1OC` the growth was -71.3% (active). Work on `CCN1CCN(C(=S)SCC(=O)Nc2nc3ccc(C)cc3s2)CC1` yielded a growth of 103%. `CCOC(=O)C1(C(=O)OCC)N=C(c2ccccc2)C=C1c1ccccc1` showed a growth of 103%. `COc1ccc(C2C3=C(COC3=O)N(CCO)c3cc4c(cc32)OCCO4)cc1` (stereo not given) showed a growth of 125%. Work on `Nc1nonc1-n1nncc1-c1cccnc1` yielded a growth of 101%. With `COc1cc(C2C3=C(COC3=O)N(CCO)c3cc4c(cc32)CCC4)cc(OC)c1O` (stereo not given) the growth was 53.1%. With `COc1ccc(-c2nc(N3CCN(C(=O)C4CCCCC4)CC3)c3c4c(sc3n2)CCCC4)cc1` the growth was 43.1%. In the case of `Cc1ccc(C)c(-c2csc(Nc3ccc(C)c(C)c3)n2)c1`, the growth is reported as 91.1%. With `COc1cc(/C=C/C(=O)N2c3ccccc3CC2C)c(OC)c2c1OCO2` (stereo not given) the growth was 101%. `COc1nc2c(c(=O)n1C)N=C1c3ccccc3C(=O)C1C(c1ccccc1)N2` (stereo not given) gave a growth of 104%. `N#CC(C#N)=Cc1c(-c2ccccc2)[nH]c2ccccc12` showed a growth of 61%. `O=C(Nc1ccc(Cl)cc1)c1cc2ccccc2cc1OP(=O)(O)O` showed a growth of 22.7%. `Cc1c(C(=O)OCCO)cc(-c2ccc(Cl)cc2)n1-c1ccc(Cl)cc1Cl` showed a growth of 84.3%. `COc1ccc(/C=C2\NC(=O)NC2=O)cc1O` showed a growth of 109%. Work on `Clc1ccc(Nc2scc3[n+]2CCC3)cc1` yielded a growth of 101%. `COc1ccc2c(c1)C=C1CSCC3=Cc4cc(OC)ccc4OC13O2` showed a growth of 49.2%. For `CC1=NCC2NC(=O)NC(C)=C12` (stereo not given), the growth was 94.7%. In the case of `CCCSC1=NC2C(N(CC)C(=O)N2CC)N1/N=C/C=C/c1ccccc1[N+](=O)[O-]` (stereo not given), the growth is reported as 57.5%. Work on `COc1cc(/C(C#N)=C/c2nc3c(N4CCOCC4)nc(Cl)nc3n2C)cc(OC)c1OC` yielded a growth of 28.8%. For `Cn1cc([C@@H]2Nc3ccc4[nH]ncc4c3[C@H]3[C@H]4CCC(C4)[C@H]32)c(C(F)(F)F)n1`, the growth was 89.5%. `O=C(Nc1ccc(-c2nc3ccc(NC(=O)c4ccc(Cl)cc4)cc3[nH]2)cc1)c1ccc(Cl)cc1` showed a growth of 10.4%. `Nc1nc(-c2ccccc2Br)nn1-c1nc2ccccc2s1` gave a growth of 105%. In the case of `COc1cc(-c2c3c(cn2S(=O)(=O)c2ccccc2)-c2nc(N)sc2CC3)cc(OC)c1OC`, the growth is reported as 41%.

— PubChem BioAssay (NCI)
